An excerpt weighted towards active compounds, which were near 3.3% of everything screened.
AmpC detergent: qHTS Inhibitors of AmpC Beta-Lactamase (assay with detergent). P00811. AmpC hydrolysis of nitrocefin, absorbance 480 nm, 0.01% Triton. Potency, µM (highest dose often 114 µM), for the others: at the top dose activity change, negative = inhibition, hits mostly inhibitors. 370,000 tested, 0.041% active. AID 485294, 2010;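 note: 0% = no-compound wells and -100% = no-enzyme wells; nearly all actives have a fitted effect of over 25% in size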
Target sequence (P00811 whole entry, looked up): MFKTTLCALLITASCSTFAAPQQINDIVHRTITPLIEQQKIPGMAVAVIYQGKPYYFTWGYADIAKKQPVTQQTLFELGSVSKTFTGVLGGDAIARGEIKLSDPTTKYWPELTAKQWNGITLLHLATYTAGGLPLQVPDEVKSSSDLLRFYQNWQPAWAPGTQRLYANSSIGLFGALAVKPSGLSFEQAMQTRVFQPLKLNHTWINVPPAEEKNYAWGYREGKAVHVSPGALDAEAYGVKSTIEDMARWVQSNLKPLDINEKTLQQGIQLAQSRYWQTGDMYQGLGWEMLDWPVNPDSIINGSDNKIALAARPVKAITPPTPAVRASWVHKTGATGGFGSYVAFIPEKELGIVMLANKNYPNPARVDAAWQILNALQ
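AmpC (5.3 nM in the dispensed reagent) in 20 mM phosphate pH 7.0 with 0.01% (detergent screen) or 0.0001% Triton X-100 was preincubated with compounds for 15 min at room temperature. Nitrocefin was then added from an 800 uM solution, and hydrolysis was followed at 480 nm.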
Sm TGR block: qHTS Assay for the Inhibitors of Schistosoma Mansoni Peroxiredoxins | Schistosoma mansoni thioredoxin glutathione reductase (TGR), Q962Y6 | purified TGR, DTNB reduction, TNB absorbance 405 nm | Potency, µM (doses to about 114 µM), for inactives: at the top dose activity change, negative = inhibition, usual class: inhibitors | 360,000 tested, 3% active | AID 485364, 2010; note: nearly all actives have a fitted effect of over 60% in size
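First, TGR (20 nM dispensed) and NADPH were mixed with compound. Second, a 15 min room-temperature incubation followed. Third, further NADPH and then DTNB were added to start the reaction. Finally, TNB absorbance was monitored kinetically.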
AmpC no deterg: qHTS Inhibitors of AmpC Beta-Lactamase (assay without detergent). AmpC nitrocefin hydrolysis, absorbance 480 nm, 0.0001% Triton. Potency, µM (doses to about 57.1 µM), inactives show at the top dose activity change, negative = inhibition, usual class: inhibitors. 330,000 tested, 0.52% active. AID 485341, 2010;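 note: plate controls were no compound for no effect and no enzyme for full effect; nearly all actives have a fitted effect of over 20% in size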
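AmpC (5.3 nM in the dispensed reagent) in 20 mM phosphate pH 7.0 with 0.01% (detergent screen) or 0.0001% Triton X-100 was preincubated with compounds for 15 min at room temperature. Nitrocefin was then added from an 800 uM solution, and hydrolysis was followed at 480 nm.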
Starred values were filed as active, the others as inactive; ? = inconclusive; · = no result given. Calls come from the whole dose curve; as a rule, active = well fitted curve in the direction sought with a large enough effect; inconclusive = small, poorly fitted or top-dose-only effect, or another doubt; inactive = no such curve, though single readings can be large; an effect the other way counts as inactive or inconclusive. Unless noted, % is set by controls: 0 for no effect and ±100 for the full control effect; potency is the fitted concentration of half-maximal effect.

SMILES | AmpC detergent | Sm TGR block | AmpC no deterg
CC(C)c1ccc(CN(C(=O)C2COc3ccccc3O2)C2CCS(=O)(=O)C2)cc1 (configuration not stated) | 1% | 1% | 70%
CC1(C)COC(c2ccc(F)c([N+](=O)[O-])c2)=N1 | -15% | 50µM* | -30%
Cc1ccc2c(=O)cc(C(=O)Nc3c(C(=O)c4ccccc4)oc4ccccc34)oc2c1C | 0% | -2% | ·
CC(=O)Nc1ccc(C(=O)CN2CCN(c3ccccc3)CC2)cc1 | ? | 14µM* | 4%
CCN(CCO)C1CC(=O)N(c2ccccc2C)C1=O (configuration not stated) | ? | 6.3µM* | -11%
COc1ccc(NC(=O)Cn2c(=O)n(-c3ccc(OC)cc3)c(=O)c3sc4ccccc4c32)cc1 | 4% | 2% | ·
CC1=NN(c2ccc(C(=O)O)cc2)C(=O)/C1=C/c1ccc(-c2ccccc2F)o1 | 1% | 1% | -1%
CCn1ccc2c(OCC(=O)Nc3ccc(C)c(Cl)c3)cccc2c1=O | 1% | -18% | ·
O=C(Nn1c(-c2ccc(Br)cc2)nc2ccccc2c1=O)c1ccncc1 | 4% | 9% | -27%
NC(=O)C1CCCNC1 (configuration not stated) | ? | 28µM* | -16%
CCc1c(C)c(C#N)c2nc3ccccc3n2c1-n1nc(C)cc1C | ? | 1% | -19%
COc1ccc(Br)cc1[C@H]1[C@@H]2C=CCC[C@@]2(C)C(=O)N1Cc1ccccc1 | -12% | -7% | 66%
O=C(Nc1ccccc1C(=O)OCc1cc(=O)n2c3c(sc2n1)CCCC3)c1cccc(Cl)c1 | -2% | 7% | ·
CCCCOc1ccc(C2=NC(c3ccncc3)=Nc3ccc(Br)cc3N2)cc1 | 9% | -9% | ·
CN(c1ncnc2onc(-c3cccc(Cl)c3)c12)C1CCCCC1 | 7% | 5% | ·
C#CCOCCOCCOCCNc1nc(N2CCN(C(=O)CCCCCCCCCCNC(=O)Cn3cc(CCCCCN)nn3)CC2)nc(N2CCN(C(=O)CCCCCCCCCCNC(=O)[C@H]([C@@H](C)CC)n3cc(CCCCCN)nn3)CC2)n1 | 7% | 45µM* | 245%
O=C1C(Cl)=C(N2CCN(c3ccccc3[N+](=O)[O-])CC2)C(=O)c2ccccc21 | -13% | 1.6µM* | -50%
O=C(CN1Cc2ccccc2C1=O)Nc1cc(F)ccc1F | 4% | -2% | ·
Cc1ccc(C(=O)Oc2ccc(Cl)c3cccnc23)cc1[N+](=O)[O-] | -6% | 11% | -16%
CCc1ccc(S(=O)(=O)c2nnn3c2nc(Nc2cccc(C)c2C)c2sccc23)cc1 | 5% | -19% | ·
CC1(C)O[C@H]2[C@@H](O1)[C@@H](C(=O)Nc1ccccc1C(F)(F)F)O[C@@H]1OC(C)(C)O[C@@H]12 | 20% | 0% | ·
Cc1cccc2sc(N(CCCN3CCOCC3)C(=O)CS(=O)(=O)c3ccc(F)cc3)nc12 | -2% | 2% | 220%
Cc1cc(C)c2sc(N3CCN(C(=O)c4ccc(N(C)C)cc4)CC3)nc2c1 | 4% | 10% | ·
COc1cccc(N2CCN(Cc3ccco3)CC2)c1 | -14% | -22% | -3%
COc1ccc(C2=NN(CC(=O)NCCCN(C)c3ccccc3)C(=O)CC2)cc1 | -5% | -7% | ·
SMILES | AmpC detergent | Sm TGR block | AmpC no deterg
CCC(=O)N1CCc2cc(CNC(=O)Cc3ccc(F)cc3)ccc21 | 3% | 0% | ·
O=C(CCSCCC(=O)NCc1ccco1)NCc1ccco1 | -2% | ? | -8%
CSc1oc(-c2ccco2)nc1S(=O)(=O)c1ccc(C)cc1 | -3% | ? | 31%
COCCCN(C(=S)NC(=O)c1ccc(Br)cc1)c1c(N)n(Cc2ccccc2)c(=O)[nH]c1=O | -2% | -11% | 5.6µM*
O=C(C[n+]1cccc2ccccc21)c1ccc(Br)cc1 | ? | 17% | -22%
Cc1ccccc1NC(=O)C1CCN(S(=O)(=O)c2c(C)noc2/C=C/c2ccco2)CC1 | 3% | -35% | ·
O=C(/C=C/c1ccco1)N1CCN(S(=O)(=O)c2cccc([N+](=O)[O-])c2)CC1 | · | · | 7%
COc1cccc(N2CCN(C(=O)/C=C/c3ccco3)CC2)c1 | 7% | 22µM* | 37%
O=C1CCc2cc(S(=O)(=O)NC(C(=O)Nc3ccc(F)cc3)c3ccccc3)ccc2N1 (configuration not stated) | 5% | 40% | ·
CC(C)C(=O)N1CCC(Cc2ccccc2)CC1 | 1% | 0% | 1%
COc1ccccc1NC1=C(N2CCCCC2)C(=O)c2ccccc2C1=O | -1% | ? | -24%
CCN=C1S/C(=C/c2ccc(-c3ccc(F)cc3)o2)C(=O)N1CC | 5% | 45µM* | -13%
COc1ccccc1NCc1cccn1-c1nnc(N2CCCCCC2)s1 | 10% | 4% | ·
COc1ccc(-c2cn3cccnc3n2)cc1NC(=O)COc1ccccc1 | 3% | 0% | ·
CC(NC(=O)c1nn(C)c2c1CSc1ccccc1-2)c1ccccc1 (configuration not stated) | 26% | -5% | ·
Cc1nc(-c2ccc(S(=O)(=O)N3CCN(c4cc(Cl)ccc4C)CC3)cc2)co1 | 2% | -9% | ·
Cc1oc2ncn(CC(C)C)c(=O)c2c1C(=O)Nc1cccc(C(F)(F)F)c1 | -1% | 0% | ·
O=C1NC(=O)N(Cc2ccccc2)C(=O)/C1=C\C=C\c1ccco1 | 3% | 10µM* | -30%
COc1ccccc1N1CCN(Cc2ccc(-c3ccccc3[N+](=O)[O-])o2)CC1 | ? | 25µM* | -1%
CCC(=O)Oc1ccc(C/C(=N\O)c2ccc(O)cc2O)o1 | 0% | 7.9µM* | -27%
Cc1cc(-c2nnc(-c3ccccc3)c(-c3ccccc3)n2)c(C)o1 | -9% | 6.3µM* | 12%
O=C(C1=C[C@H](c2ccc3c(c2)OCO3)C[C@H](OCCCCO)O1)N1CCN(Cc2ccccc2)CC1 | -8% | 25µM* | 195%
COC(=O)c1ccc(NC(=O)CC2C(=O)N(c3cccc(OC)c3)C(=O)N2Cc2cccc(OC)c2)cc1 (configuration not stated) | 21% | 0% | ·
COc1cc(/C=N/NC(=O)c2cccnc2)ccc1OC(=O)c1ccc([N+](=O)[O-])cc1 | 0% | -9% | -28%
COc1ccccc1NC(=O)N(Cc1ccco1)Cc1cc2c(C)ccc(C)c2[nH]c1=O | -2% | 32µM* | 9%
COc1ccc(Cl)cc1NCc1nnc2n1CCCCC2 | 13% | 15% | ·
CC(C)(C)OC(=O)N1CCC(c2c(C(=O)NCc3ccco3)cnn2-c2ccc(F)cc2)CC1 | -4% | -26% | ·
Cc1ccc2cc(C3CC(c4ccco4)=NN3C(=O)CCCC(=O)O)c(Cl)nc2c1 (configuration not stated) | -7% | ? | 53%

Compound activity: PubChem, National Center for Advancing Translational Sciences (NCATS)
